PubChem BioAssay
Activity calls are given as the source filed them.

What was measured:
[1] = small molecules captured by biotinylated probe aFSTL3 – biochemical, small-molecule microarray, fluorescence 635/667, stem cell growth factor project, primary screen (AID 1064); conditions: higher = more signal;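 further: measures binding of the biotinylated anti-FSTL3 antibody to printed compounds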
[2] = binders from COS7 lysate, DM2A8 probe, primary screen, torsin A project, cell lysate, small-molecule microarray, fluorescence 635/667 (AID 1065); conditions: higher = more signal, COS7 lysate expressing mutant human TOR1A
[3] = small molecules captured by biotinylated probe aFGF2 – biochemical, small-molecule microarray, fluorescence 635/667, stem cell growth factor project, primary screen (AID 1067); conditions: higher = more signal;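 further: measures binding of biotinylated aFGF2 protein to printed compounds on slides; z-score merges feature fluorescence and signal-to-noise across triplicate slides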
[4] = small molecules captured by biotinylated probe aFGF10 – biochemical, small-molecule microarray, fluorescence 635/667, stem cell growth factor project, primary screen (AID 1071); conditions: higher = more signal;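 further: score merges 667 nm spot intensity and signal to noise from triplicate slides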
[5] = target: Neurogenic locus notch homolog protein 2 (Homo sapiens) (UniProt Q04721); test: small molecules binding Notch2 protein – biochemical, small-molecule microarray, 635 nm fluorescence, stem cell growth factors, primary screen (AID 1073); conditions: higher = more signal
Chain of Neurogenic locus notch homolog protein 2 (Homo sapiens) (Q04721 whole entry, looked up, canonical isoform): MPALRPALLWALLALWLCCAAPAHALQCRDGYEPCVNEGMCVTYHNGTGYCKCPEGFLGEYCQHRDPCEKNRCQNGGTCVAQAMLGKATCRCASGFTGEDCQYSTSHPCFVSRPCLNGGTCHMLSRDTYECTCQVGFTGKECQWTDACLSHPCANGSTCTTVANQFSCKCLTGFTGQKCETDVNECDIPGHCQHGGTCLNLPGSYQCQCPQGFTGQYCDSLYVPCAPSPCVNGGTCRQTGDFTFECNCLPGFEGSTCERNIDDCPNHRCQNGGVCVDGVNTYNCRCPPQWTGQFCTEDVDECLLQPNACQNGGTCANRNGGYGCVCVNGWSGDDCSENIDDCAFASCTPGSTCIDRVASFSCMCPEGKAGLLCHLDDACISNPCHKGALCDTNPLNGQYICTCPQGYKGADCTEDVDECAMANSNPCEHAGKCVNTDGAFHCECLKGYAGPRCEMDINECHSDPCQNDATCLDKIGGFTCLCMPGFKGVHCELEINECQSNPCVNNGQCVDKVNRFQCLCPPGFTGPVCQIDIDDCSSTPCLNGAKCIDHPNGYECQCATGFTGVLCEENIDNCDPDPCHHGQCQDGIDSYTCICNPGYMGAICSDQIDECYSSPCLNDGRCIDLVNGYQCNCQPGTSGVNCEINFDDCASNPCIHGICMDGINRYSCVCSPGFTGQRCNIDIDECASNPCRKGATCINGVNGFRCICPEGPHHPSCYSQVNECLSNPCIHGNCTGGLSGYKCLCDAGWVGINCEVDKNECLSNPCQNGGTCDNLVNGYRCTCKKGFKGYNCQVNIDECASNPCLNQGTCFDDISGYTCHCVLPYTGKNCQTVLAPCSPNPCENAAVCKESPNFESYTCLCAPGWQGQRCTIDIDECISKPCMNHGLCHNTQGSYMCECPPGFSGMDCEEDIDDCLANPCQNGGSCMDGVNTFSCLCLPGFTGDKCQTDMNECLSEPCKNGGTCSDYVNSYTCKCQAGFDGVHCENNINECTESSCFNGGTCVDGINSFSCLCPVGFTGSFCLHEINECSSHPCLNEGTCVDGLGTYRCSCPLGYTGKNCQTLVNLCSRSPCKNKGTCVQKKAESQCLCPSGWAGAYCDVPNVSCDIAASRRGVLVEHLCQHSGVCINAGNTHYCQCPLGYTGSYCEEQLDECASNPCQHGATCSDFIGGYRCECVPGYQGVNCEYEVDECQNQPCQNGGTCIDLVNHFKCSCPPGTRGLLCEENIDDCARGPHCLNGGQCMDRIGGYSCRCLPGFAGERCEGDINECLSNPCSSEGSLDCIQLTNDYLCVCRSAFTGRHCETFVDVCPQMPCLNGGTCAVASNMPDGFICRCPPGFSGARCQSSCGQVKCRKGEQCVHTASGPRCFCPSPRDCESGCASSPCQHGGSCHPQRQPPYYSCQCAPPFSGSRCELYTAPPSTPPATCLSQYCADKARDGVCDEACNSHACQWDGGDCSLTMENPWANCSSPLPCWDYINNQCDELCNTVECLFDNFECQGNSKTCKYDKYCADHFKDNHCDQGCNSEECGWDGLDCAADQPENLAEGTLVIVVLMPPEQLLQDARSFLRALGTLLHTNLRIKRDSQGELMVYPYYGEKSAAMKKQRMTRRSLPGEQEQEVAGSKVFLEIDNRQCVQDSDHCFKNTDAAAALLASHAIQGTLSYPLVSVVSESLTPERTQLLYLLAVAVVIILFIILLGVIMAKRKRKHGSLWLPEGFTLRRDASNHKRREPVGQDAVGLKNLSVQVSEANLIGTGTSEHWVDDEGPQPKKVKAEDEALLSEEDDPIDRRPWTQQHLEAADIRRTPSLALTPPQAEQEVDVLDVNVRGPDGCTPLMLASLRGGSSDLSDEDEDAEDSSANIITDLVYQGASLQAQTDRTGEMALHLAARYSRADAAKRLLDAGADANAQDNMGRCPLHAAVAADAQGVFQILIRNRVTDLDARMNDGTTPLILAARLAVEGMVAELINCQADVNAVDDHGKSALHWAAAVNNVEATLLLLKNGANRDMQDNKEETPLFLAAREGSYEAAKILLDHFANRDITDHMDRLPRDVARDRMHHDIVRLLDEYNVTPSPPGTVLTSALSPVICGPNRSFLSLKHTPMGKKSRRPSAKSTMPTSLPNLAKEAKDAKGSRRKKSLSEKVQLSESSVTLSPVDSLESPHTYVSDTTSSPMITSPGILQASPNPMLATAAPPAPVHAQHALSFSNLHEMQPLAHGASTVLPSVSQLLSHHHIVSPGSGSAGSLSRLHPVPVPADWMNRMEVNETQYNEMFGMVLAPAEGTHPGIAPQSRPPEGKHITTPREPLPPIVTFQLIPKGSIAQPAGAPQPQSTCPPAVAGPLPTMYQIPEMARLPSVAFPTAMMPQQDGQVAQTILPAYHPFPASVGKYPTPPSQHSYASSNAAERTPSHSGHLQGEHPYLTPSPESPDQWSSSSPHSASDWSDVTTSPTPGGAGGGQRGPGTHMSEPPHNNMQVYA

[6] = target: Pro-neuregulin-1, membrane-bound isoform (Homo sapiens) (UniProt Q02297); test: small molecules binding neuregulin-1 protein – biochemical, small-molecule microarray, fluorescence 635/667, psychiatric disease protein project, primary screen (AID 1075); conditions: NRG1 binding, 635 nm fluorescence, higher = more signal;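 further: score combines 667 nm spot fluorescence with signal to noise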
Chain of Pro-neuregulin-1, membrane-bound isoform (Homo sapiens) (Q02297 whole entry, looked up, the tested form may be a part, canonical isoform): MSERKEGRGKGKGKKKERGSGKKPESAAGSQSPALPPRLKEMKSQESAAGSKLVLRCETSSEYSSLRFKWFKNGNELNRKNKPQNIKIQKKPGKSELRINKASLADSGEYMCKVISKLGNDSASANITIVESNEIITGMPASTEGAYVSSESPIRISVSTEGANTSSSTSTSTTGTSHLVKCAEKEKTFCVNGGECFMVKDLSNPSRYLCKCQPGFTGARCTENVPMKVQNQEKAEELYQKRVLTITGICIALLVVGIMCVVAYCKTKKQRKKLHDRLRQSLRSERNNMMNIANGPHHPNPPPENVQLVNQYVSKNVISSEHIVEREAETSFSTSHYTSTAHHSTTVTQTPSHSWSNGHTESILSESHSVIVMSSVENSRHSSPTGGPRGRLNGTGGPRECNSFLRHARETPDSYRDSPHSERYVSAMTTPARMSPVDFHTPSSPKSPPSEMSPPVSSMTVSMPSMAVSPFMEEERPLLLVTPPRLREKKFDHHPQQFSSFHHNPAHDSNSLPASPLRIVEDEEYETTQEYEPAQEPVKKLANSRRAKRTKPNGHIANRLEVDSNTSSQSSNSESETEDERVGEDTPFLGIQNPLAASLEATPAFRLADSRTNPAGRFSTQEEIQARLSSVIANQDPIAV

[7] = tested on: Neuregulin-1 EGF-like domain; test: small molecules binding NRG1 EGF domain – biochemical, small-molecule microarray, 635 nm fluorescence, primary screen (AID 1081); conditions: higher = more signal;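 further: binding of the protein to compounds printed on small-molecule microarray slides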
[8] = FRG1 expression reporter modulators in myotubes – cell-based, C2C12 myotubes, firefly/Renilla luciferase, luminescence, FRG1 inhibition for FSHD, primary screen (AID 1084); conditions: FRG1 promoter luciferase, higher = more signal, called active from +8 up or from −8 down
[9] = small molecules captured by biotinylated probe aFST – biochemical, small-molecule microarray, fluorescence 635/667, stem cell growth factor project, primary screen (AID 1086); conditions: higher = more signal;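 further: score merges 667 nm fluorescence with signal-to-noise of each printed compound spot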
[10] = binders of probe aHhip on microarray, primary screen, stem cell growth factor project, biochemical, small-molecule microarray, fluorescence 635/667 (AID 1087); conditions: higher = more signal;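 further: score merges spot fluorescence at 667nm with spot signal to noise ratio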
[11] = tested on: PRMT1 (protein arginine N-methyltransferase 1); test: small molecules binding arginine methyltransferase PRMT1 – biochemical, small-molecule microarray, 635 nm fluorescence, primary screen (AID 1088); conditions: higher = more signal;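 further: binding of Prmt1 protein to compounds spotted on small-molecule microarray slides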
[12] = growth effects on S. cerevisiae YJM789 – YJM789 clinical isolate, OD600, 24 h, basal, primary screen (AID 1089); conditions: higher = more signal, called active from +8 up or from −8 down;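 further: growth of clinical yeast isolate S. cerevisiae YJM 789 seeded 1000 cells per well; test concentration not given here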
[13] = S. pombe growth modifiers, basal conditions – strain 972, OD600, 24 h, no modulator, primary screen (AID 1090);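 further: basal condition with compound alone and no growth modifier present; test concentration not given here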; conditions: S. pombe 972 growth, higher = more signal, called active from +8 up or from −8 down
[14] = budding yeast growth modifiers under rapamycin – strain BY4716, OD600, 96 h, primary screen (AID 1091); further: test concentration not given here; conditions: S. cerevisiae BY4716 + rapamycin, higher = more signal, called active from +8 up or from −8 down
[15] = target: Torsin-1A-interacting protein 2 (Homo sapiens) (UniProt Q8NFQ8); test: small molecules binding lysate-expressed LULL1 – cell lysate, human LULL1 lysate, 635/667 nm fluorescence, primary screen (AID 1092); conditions: small-molecule microarray, hLULL1 lysate binding, 635 nm fluorescence; higher = more signal;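 further: probe is lysate of COS7 cells overexpressing human LULL1; score merges per-feature 667 nm fluorescence with signal-to-noise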
Chain of Torsin-1A-interacting protein 2 (Homo sapiens) (Q8NFQ8 whole entry, looked up): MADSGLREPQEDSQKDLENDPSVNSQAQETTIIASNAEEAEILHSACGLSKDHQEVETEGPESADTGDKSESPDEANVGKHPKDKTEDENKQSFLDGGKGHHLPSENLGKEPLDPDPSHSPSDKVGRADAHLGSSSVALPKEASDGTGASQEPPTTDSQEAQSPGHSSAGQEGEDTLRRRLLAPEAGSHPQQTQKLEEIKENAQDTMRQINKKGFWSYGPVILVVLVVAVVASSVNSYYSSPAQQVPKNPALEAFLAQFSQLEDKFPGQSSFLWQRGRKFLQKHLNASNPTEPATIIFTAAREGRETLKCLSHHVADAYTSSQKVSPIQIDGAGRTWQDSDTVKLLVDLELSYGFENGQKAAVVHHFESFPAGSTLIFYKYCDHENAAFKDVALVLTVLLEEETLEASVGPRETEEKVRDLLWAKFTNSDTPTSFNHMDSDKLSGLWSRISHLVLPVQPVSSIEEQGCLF

[16] = optical density change of DRC41 E. coli – strain DRC41, OD650, 24 h, E. coli filamentation project, primary screen (AID 1093);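 further: MC1000 strain lacking acrAB efflux and sulA so SOS filamentation is blocked; test concentration not given here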; conditions: E. coli DRC41 growth, higher = more signal, called active from +8 up or from −8 down
[17] = probe aLefty2 binding to arrayed compounds – biochemical, biotinylated probe, 635/667 nm fluorescence, primary screen (AID 1094); conditions: small-molecule microarray, higher = more signal;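 further: score merges spot fluorescence near 667 nm with spot signal-to-noise ratio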
[18] = tested on: Noggin (protein binding on small-molecule microarray); test: small molecules binding Noggin protein – biochemical, 635/667 nm fluorescence, primary screen (AID 1095); conditions: 635 nm fluorescence, higher = more signal;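 further: score merges 667 nm feature fluorescence with signal to noise over triplicate slides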
[19] = target: Neurogenic locus notch homolog protein 3 (Homo sapiens) (UniProt Q9UM47); test: small molecules binding NOTCH3 protein – biochemical, 635/667 nm fluorescence, primary screen (AID 1096); conditions: small-molecule microarray, 635 nm fluorescence, higher = more signal
[20] = probe aEGFR binding to arrayed compounds – biochemical, biotinylated probe, 635/667 nm fluorescence, primary screen (AID 1097); conditions: small-molecule microarray, higher = more signal;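 further: probe is a biotinylated anti-EGFR antibody binding compounds printed on slides; score combines fluorescence near 667 nm and signal to noise of each spot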

CCCCCCc1nc(-c2cc(C)c(OC)c(C)c2)c(C)c2c1[Si](C(C)C)(C(C)C)OC2
composite z-score [1]: -0.0656 | composite z-score [2]: 0.0489 | composite z-score [3]: -0.093 | composite z-score [4]: -0.0949 | composite z-score [5]: 0.0241 | composite z-score [6]: -0.391 | composite z-score [7]: -0.453 | z-score [8]: 0.785 (inactive) | composite z-score [9]: 0.021 | composite z-score [10]: -0.116 | composite z-score [11]: -0.92 | z-score [12]: 0.0333 (inactive) | z-score [13]: -0.922 (inactive) | z-score [14]: 0.276 (inactive) | composite z-score [15]: -0.407 | z-score [16]: 0.352 (inactive) | composite z-score [17]: -0.0915 | composite z-score [18]: 0.058 | composite z-score [19]: -0.127 | composite z-score [20]: -0.171

CCCC[C@@H](O)C1=C(COc2ccccc2)C[C@H]2C(=O)N(C)C(=O)[C@H]2[C@H]1CO
composite z-score [1]: -0.417 | composite z-score [2]: -0.33 | composite z-score [3]: -0.128 | composite z-score [4]: -0.167 | composite z-score [5]: -0.23 | composite z-score [6]: -0.665 | composite z-score [7]: -0.609 | z-score [8]: -1.64 (inactive) | composite z-score [9]: -0.346 | composite z-score [10]: -0.261 | composite z-score [11]: 0.129 | z-score [12]: -2.42 (inactive) | z-score [13]: -1.79 (inactive) | z-score [14]: -0.561 (inactive) | composite z-score [15]: -0.988 | z-score [16]: 1.31 (inactive) | composite z-score [17]: -0.247 | composite z-score [18]: 0.273 | composite z-score [19]: -0.242 | composite z-score [20]: -0.225

C=CCNC(=O)[C@@H]1[C@H]2C(=O)O[C@H](c3ccccc3)[C@H](c3ccccc3)N2[C@H](c2ccc(O)cc2)[C@@]12C(=O)N(C(=O)OCCOC)c1ccc(C#CC3(O)CCCCCC3)cc12
composite z-score [1]: 0.564 | composite z-score [2]: -0.548 | composite z-score [3]: -0.176 | composite z-score [4]: -1.52 | composite z-score [5]: -2.26 | composite z-score [6]: -0.712 | composite z-score [7]: -0.895 | z-score [8]: -0.659 (inactive) | composite z-score [9]: -1.19 | composite z-score [10]: -0.312 | composite z-score [11]: -0.14 | z-score [12]: -0.857 (inactive) | z-score [13]: 0.183 (inactive) | z-score [14]: -0.26 (inactive) | composite z-score [15]: -1.28 | z-score [16]: 1.23 (inactive) | composite z-score [17]: 0.143 | composite z-score [18]: -0.669 | composite z-score [19]: -0.904 | composite z-score [20]: -0.305

[N-]=[N+]=NCc1ccccc1[C@H]1OC(c2ccc(OCCCO)cc2)=N[C@@]1(CCS(=O)(=O)c1ccccc1)C(=O)NCC(O)CO (stereo not given in full)
composite z-score [1]: 0.115 | composite z-score [2]: -0.191 | composite z-score [3]: 0.252 | composite z-score [4]: 0.564 | composite z-score [5]: 1.47 | composite z-score [6]: 1.25 | composite z-score [7]: 1.36 | z-score [8]: 0.515 (inactive) | composite z-score [9]: 1.46 | composite z-score [10]: 0.126 | composite z-score [11]: 1.56 | z-score [12]: 0.633 (inactive) | z-score [13]: -0.107 (inactive) | z-score [14]: 3.65 (inactive) | composite z-score [15]: 3.79 | z-score [16]: -0.28 (inactive) | composite z-score [17]: 0.0761 | composite z-score [18]: 0.286 | composite z-score [19]: 1.06 | composite z-score [20]: 0.178

C=C(COC)/C(=C/C[C@H](OC(C)=O)c1ccc(OCCO)cc1)c1cc(C(=O)OC)ccc1OC
composite z-score [1]: -0.391 | composite z-score [2]: 1.91 | composite z-score [3]: -0.1 | composite z-score [4]: 1.03 | composite z-score [5]: 0.277 | composite z-score [6]: 0.697 | composite z-score [7]: 1.24 | z-score [8]: -0.658 (inactive) | composite z-score [9]: 0.0308 | composite z-score [10]: -0.476 | composite z-score [11]: 1.53 | z-score [12]: 0.092 (inactive) | z-score [13]: -1.08 (inactive) | z-score [14]: -0.656 (inactive) | composite z-score [15]: 0.914 | z-score [16]: 1.23 (inactive) | composite z-score [17]: -0.119 | composite z-score [18]: 1.68 | composite z-score [19]: 0.794 | composite z-score [20]: -0.126

COc1ccccc1CN1C(=O)c2ccccc2[C@](Cc2ccccc2I)(C(=O)NCC(F)(F)F)[C@@H]1c1ccc(CO)cc1
composite z-score [1]: 0.164 | composite z-score [2]: 0.847 | composite z-score [3]: -0.0454 | composite z-score [4]: 1.21 | composite z-score [5]: 0.981 | composite z-score [6]: 1.51 | composite z-score [7]: 1.36 | z-score [8]: -0.719 (inactive) | composite z-score [9]: 1.37 | composite z-score [10]: 0.0373 | composite z-score [11]: 1.55 | z-score [12]: -0.23 (inactive) | z-score [13]: -0.503 (inactive) | z-score [14]: 0.0879 (inactive) | composite z-score [15]: 3.22 | z-score [16]: -1.13 (inactive) | composite z-score [17]: 0.126 | composite z-score [18]: 0.576 | composite z-score [19]: 0.872 | composite z-score [20]: 0.0024

CC(C)Cc1ccc(CN2CC[C@@H](NC(=O)Nc3ccccc3)C2)cc1
composite z-score [1]: -0.0474 | composite z-score [2]: -0.0461 | composite z-score [3]: -0.173 | composite z-score [4]: 0.118 | composite z-score [5]: -0.3 | composite z-score [6]: -0.54 | composite z-score [7]: -0.0603 | z-score [8]: -0.445 (inactive) | composite z-score [9]: -0.275 | composite z-score [10]: 0.0505 | composite z-score [11]: -0.785 | z-score [12]: -21.2 (active) | z-score [13]: -21.2 (active) | z-score [14]: -4.26 (inactive) | composite z-score [15]: -0.389 | z-score [16]: -0.817 (inactive) | composite z-score [17]: -0.138 | composite z-score [18]: -0.0751 | composite z-score [19]: -0.963 | composite z-score [20]: -0.0214

Cc1cc(C)c(C(O)C2C=CC3C(=O)NC(=O)C3N2Nc2ccc(Cl)cc2Cl)c(C)c1 (stereo not given)
composite z-score [1]: 0.246 | composite z-score [2]: -0.33 | composite z-score [3]: 0.059 | composite z-score [4]: 0.495 | composite z-score [5]: 1.49 | composite z-score [6]: 1.65 | composite z-score [7]: 1.01 | z-score [8]: 2.81 (inactive) | composite z-score [9]: 1.64 | composite z-score [10]: -0.0618 | composite z-score [11]: 1.2 | z-score [12]: -1.67 (inactive) | z-score [13]: -3.28 (inactive) | z-score [14]: 2.14 (inactive) | composite z-score [15]: 3.42 | z-score [16]: -2.14 (inactive) | composite z-score [17]: 0.114 | composite z-score [18]: 0.364 | composite z-score [19]: 0.874 | composite z-score [20]: -0.0581

COc1ccc([Si](C)(C)[C@@H]2[C@@H](CC(=O)N(CCO)Cc3ccccc3)O[C@]3(C(=O)N(c4ccccc4)c4ccccc43)[C@H]2C)cc1
composite z-score [1]: -0.337 | composite z-score [2]: 0.326 | composite z-score [3]: -0.0455 | composite z-score [4]: 0.276 | composite z-score [5]: 0.212 | composite z-score [6]: 0.954 | composite z-score [7]: 1 | z-score [8]: -2.62 (inactive) | composite z-score [9]: 0.593 | composite z-score [10]: -0.0994 | composite z-score [11]: 1.56 | z-score [12]: -0.14 (inactive) | z-score [13]: 0.001 (inactive) | z-score [14]: 0.842 (inactive) | composite z-score [15]: 2.26 | z-score [16]: 1.01 (inactive) | composite z-score [17]: -0.0722 | composite z-score [18]: 1.26 | composite z-score [19]: 1.1 | composite z-score [20]: -0.0512
